Test results as given in PubChem BioAssay (NCI).
Where “and” joins values, the source holds several entries; their conditions need not be identical. Identical values can stand only once. This is part of a sample that, as a whole, favours compounds with a hit. Of some 79,000 tested, about 15% had one in any assay. Some compounds were tested as several samples or in several runs, with calls that do not always agree. Calls of active or inactive are those of the source. Rule as the data show it: active = growth inhibition above about 70%; inactive = the rest.

Tests used:
[1] = NCI Yeast Anticancer Drug Screen. Data for the wt2 strain (AID 169);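 also: 0% = growth of vehicle-treated yeast cultures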; conditions: S. cerevisiae wt2 strain growth inhibition, stronger effect = higher value
How it was run: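 Genetically defined yeast strains from a DNA-repair/cell-cycle panel were used. Compound-exposed yeast growth was measured, and the inhibition was calculated relative to vehicle treatment.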

[2] = NCI Yeast Anticancer Drug Screen. Data for the mlh1 strain (AID 171);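 also: 0% = growth of vehicle-treated control cultures of the same strain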; conditions: S. cerevisiae mlh1 strain growth inhibition, stronger effect = higher value
How it was run: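 Here the genetically defined yeast mutant is grown with each compound, and the extent to which its growth falls below that of vehicle-exposed cells is reported.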

[3] = NCI Yeast Anticancer Drug Screen. Data for the sgs1 strain (AID 173);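 also: 0% = growth of vehicle-only control cultures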; conditions: S. cerevisiae sgs1 mutant, stronger effect = higher value
How it was run: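 Relative growth inhibition, referenced to vehicle, was determined in a yeast strain with a defined alteration affecting DNA damage repair or cell cycle control after compound exposure.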

[4] = NCI Yeast Anticancer Drug Screen. Data for the mlh1 rad18 strain (AID 175); conditions: S. cerevisiae mlh1 rad18 strain growth inhibition, stronger effect = higher value
How it was run: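 In this whole-cell yeast screen, a strain with altered DNA damage repair is challenged with compound, and its growth is measured against matched vehicle-treated controls.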

[5] = NCI Yeast Anticancer Drug Screen. Data for the rad18 strain (AID 177); conditions: S. cerevisiae rad18 mutant growth inhibition, stronger effect = higher value
How it was run: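 Screen uses a yeast strain with a defined lesion in DNA damage repair; compound effect is read as loss of growth compared to untreated vehicle cultures.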

[6] = NCI Yeast Anticancer Drug Screen. Data for the rad52 strain (AID 147);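 also: 0% = growth of vehicle-treated control cultures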; conditions: S. cerevisiae rad52 mutant growth inhibition, stronger effect = higher value
How it was run: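 Measured: yeast growth inhibition. System: strain with a defined DNA damage repair alteration. Reference: vehicle-treated control cultures.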

[7] = NCI Yeast Anticancer Drug Screen. Data for the wt1 strain (AID 149);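 also: 0% = growth of vehicle-treated wt1 cultures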; conditions: S. cerevisiae wt1 strain (SPY 50644) growth inhibition, stronger effect = higher value
How it was run: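 wt1 yeast, compound-treated; % growth inhibition vs vehicle control.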

[8] = NCI Yeast Anticancer Drug Screen. Data for the rad50EPP+ strain (AID 151);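 also: 0% = growth of vehicle-treated control cultures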; conditions: S. cerevisiae rad50 mutant strain, stronger effect = higher value
How it was run: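 One strain with a rad50 alteration (rad50EPP+) was compound-treated, its growth then compared to that of vehicle controls.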

[9] = NCI Yeast Anticancer Drug Screen. Data for the mgt1 strain (AID 153); conditions: S. cerevisiae mgt1 mutant growth inhibition, stronger effect = higher value
How it was run: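 After exposure of the mgt1 yeast mutant to compound, growth was measured and reported as inhibition compared with vehicle controls.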

[10] = NCI Yeast Anticancer Drug Screen. Data for the rad50 strain (AID 155);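 also: 0% = growth of vehicle-only cultures of the same strain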; conditions: S. cerevisiae rad50 strain growth inhibition, stronger effect = higher value
How it was run: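 Genetically altered yeast (DNA repair pathway); compound treatment; growth inhibition vs vehicle ctrl.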

[11] = NCI Yeast Anticancer Drug Screen. Data for the mec2-1 strain (AID 157); conditions: S. cerevisiae mec2-1 strain, stronger effect = higher value
How it was run: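 Test agents were screened against the mec2-1 yeast strain, with defined DNA repair or cell cycle alteration. Growth was scored as inhibition against vehicle-only controls.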

[12] = NCI Yeast Anticancer Drug Screen. Data for the rad14 strain (AID 159);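 also: 0% = growth of vehicle-treated control cultures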; conditions: S. cerevisiae rad14 strain growth inhibition, stronger effect = higher value
How it was run: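 Test compounds were applied to a repair-deficient yeast strain. Its growth was then compared with that of cultures given vehicle alone, and inhibition was expressed relative to those controls.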

[13] = NCI Yeast Anticancer Drug Screen. Data for the sgs1 mgt1 strain (AID 161);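 also: 0% = growth of cultures given vehicle only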; conditions: S. cerevisiae sgs1 mgt1 strain, stronger effect = higher value
How it was run: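 Genetically altered yeast, compound exposure, growth inhibition relative to vehicle.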

[14] = NCI Yeast Anticancer Drug Screen. Data for the CLN2oe strain (AID 163);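 also: 0% = growth of vehicle-only control cultures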; conditions: S. cerevisiae CLN2oe strain, stronger effect = higher value
How it was run: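 Here, growth inhibition in a cell-cycle-altered yeast strain after compound exposure was quantified against vehicle control growth.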

[15] = NCI Yeast Anticancer Drug Screen. Data for the cln2 rad14 strain (AID 165);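 also: 0% = growth equal to vehicle treated cultures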; conditions: S. cerevisiae cln2 rad14 strain, stronger effect = higher value
How it was run: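 Growth of compound-exposed yeast (cln2 rad14 genotype) measured and expressed as inhibition relative to vehicle.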

[16] = NCI Yeast Anticancer Drug Screen. Data for the bub3 strain (AID 167); conditions: S. cerevisiae bub3 mutant strain, stronger effect = higher value
How it was run: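 Yeast carrying a defined mutation is treated with each compound, and growth is compared with that of vehicle-exposed cells to give inhibition.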

[17] = at 5.0 µM (retest, dose inferred, filed as 0.5)
[18] = at 50.0 µM (retest, dose inferred, filed as 5.0)

Measured: growth inhibition

COc1cc([C@@H]2c3cc4c(cc3[C@@H](Nc3ccc(NC(=O)c5cc([N+](=O)[O-])cn5C)cc3)[C@H]3COC(=O)[C@H]23)OCO4)cc(OC)c1O
inactive: [1]; at 1.2 µM -28% | [1]; at 3.7 µM -12% | [1]; at 11.0 µM -8% | [1]; at 33.0 µM 6% | [1]; at 100.0 µM 17% | [2]; at 1.2 µM -15% | [2]; at 3.7 µM 5% | [2]; at 11.0 µM 22% | [2]; at 33.0 µM 39% | [2]; at 100.0 µM 53% | [3]; at 1.2 µM -6% | [3]; at 3.7 µM 6% | [3]; at 11.0 µM 30% | [3]; at 33.0 µM 44% | [3]; at 100.0 µM 49% | [5]; at 1.2 µM -9% | [5]; at 3.7 µM 3% | [5]; at 11.0 µM 27% | [5]; at 33.0 µM 43% | [5]; at 100.0 µM 53%
20.1% (inactive) and 74.3% (active): [4]; at 50.0 µM
37% (inactive) and 80% (active): [4]; [17]
62% (inactive) and 95% (active): [4]; [18]

C#CCN(Cc1ccc2nc(N)[nH]c(=O)c2c1)c1ccc(C(=O)NC(CCC(=O)O)C(=O)O)cc1 (centres undefined)
46% (inactive) and 78% (active): [4]; [18]
62% (inactive) and 82% (active): [13]; [18]
17% (inactive) and 78% (active): [15]; [18]
67% (inactive) and 82% (active): [10]; [18]
active: [6]; at 33.0 µM 73% | [6]; at 100.0 µM 88% | [10]; at 50.0 µM 77.5% and 72.5% | [10]; at 100.0 µM 89% | [11]; at 33.0 µM 89% | [11]; [18] 92% and 98% | [11]; at 50.0 µM 92% and 89.9% | [11]; at 100.0 µM 92% | [16]; [18] 71% and 96% | [3]; at 100.0 µM 75%
inactive: [6]; at 1.2 µM 19% | [6]; at 3.7 µM 29% | [6]; at 11.0 µM 28% | [7]; at 1.2 µM 2% | [7]; at 3.7 µM 9% | [7]; at 11.0 µM 15% | [7]; at 33.0 µM 17% | [7]; at 100.0 µM 43% | [8]; at 1.2 µM 27% | [8]; at 3.7 µM 37% | [8]; at 11.0 µM 44% | [8]; at 33.0 µM 29% | [8]; at 100.0 µM 41% | [9]; at 1.2 µM -29% | [9]; at 3.7 µM -23% | [9]; at 11.0 µM -27% | [9]; at 33.0 µM 17% | [9]; at 100.0 µM 34% | [10]; at 1.2 µM 26% | [10]; at 3.7 µM 29% | [10]; [17] 12% and 1% | [10]; at 11.0 µM 26% | [10]; at 33.0 µM 69% | [11]; at 1.2 µM -9% | [11]; at 3.7 µM -6% | [11]; [17] 4% and -6% | [11]; at 11.0 µM 17% | [12]; at 1.2 µM -2% | [12]; at 3.7 µM 18% | [12]; at 11.0 µM 2% | [12]; at 33.0 µM 44% | [12]; at 100.0 µM 69% | [13]; [17] 20% and 3% | [13]; at 50.0 µM 67.4% and 35.9% | [14]; at 1.2 µM 3% | [14]; at 3.7 µM 6% | [14]; at 11.0 µM -14% | [14]; at 33.0 µM 1% | [14]; at 100.0 µM 28% | [15]; [17] 0% and 14% | [15]; at 50.0 µM 30.1% and 16.3% | [16]; at 1.2 µM -6% | [16]; at 3.7 µM -8% | [16]; [17] 12% and -11% | [16]; at 11.0 µM -18% | [16]; at 33.0 µM 3% | [16]; at 50.0 µM 63.9% and 36.5% | [16]; at 100.0 µM 43% | [1]; at 1.2 µM -9% | [1]; at 3.7 µM -9% | [1]; at 11.0 µM 11% | [1]; at 33.0 µM 21% | [1]; at 100.0 µM 28% | [2]; at 1.2 µM 14% | [2]; at 3.7 µM 14% | [2]; at 11.0 µM 19% | [2]; at 33.0 µM 41% | [2]; at 100.0 µM 55% | [3]; at 1.2 µM 24% | [3]; at 3.7 µM 35% | [3]; at 11.0 µM 36% | [3]; at 33.0 µM 64% | [4]; [17] 5% and -8% | [4]; at 50.0 µM 35% and 20.6% | [5]; at 1.2 µM -2% | [5]; at 3.7 µM -23% | [5]; at 11.0 µM -26% | [5]; at 33.0 µM 33% | [5]; at 100.0 µM 65%

O=C(O)c1cc2ccccc2c2c1C(=O)c1ccccc1-2
inactive: [6]; at 1.2 µM -3% | [6]; at 3.7 µM 21% | [7]; at 1.2 µM -4% | [7]; at 3.7 µM 16% | [7]; at 11.0 µM 47% | [8]; at 1.2 µM -23% | [8]; at 3.7 µM -36% | [8]; at 11.0 µM 10% | [8]; at 33.0 µM 47% | [8]; at 100.0 µM 67% | [9]; at 1.2 µM 11% | [9]; at 3.7 µM 20% | [9]; at 11.0 µM 43% | [10]; at 1.2 µM 4% | [10]; at 3.7 µM 19% | [10]; [17] 8% | [11]; at 1.2 µM -9% | [11]; at 3.7 µM 9% | [11]; [17] 25% | [11]; at 11.0 µM 29% | [12]; at 1.2 µM 8% | [12]; at 3.7 µM 21% | [12]; at 11.0 µM 43% | [13]; [17] 0% | [14]; at 1.2 µM 13% | [14]; at 3.7 µM 28% | [14]; at 11.0 µM 64% | [15]; [17] 45% | [16]; at 1.2 µM -1% | [16]; at 3.7 µM 7% | [16]; [17] 14% | [16]; at 11.0 µM 56% | [1]; at 1.2 µM -1% | [1]; at 3.7 µM 11% | [1]; at 11.0 µM 49% | [2]; at 1.2 µM 9% | [2]; at 3.7 µM 14% | [2]; at 11.0 µM 59% | [3]; at 1.2 µM 18% | [3]; at 3.7 µM 28% | [3]; at 11.0 µM 69% | [4]; [17] 22% | [5]; at 1.2 µM 5% | [5]; at 3.7 µM 12% | [5]; at 11.0 µM 43%
active: [6]; at 11.0 µM 74% | [6]; at 33.0 µM 96% | [6]; at 100.0 µM 94% | [7]; at 33.0 µM 94% | [7]; at 100.0 µM 94% | [9]; at 33.0 µM 95% | [9]; at 100.0 µM 95% | [10]; at 11.0 µM 77% | [10]; at 33.0 µM 95% | [10]; [18] 94% | [10]; at 50.0 µM 88.2% | [10]; at 100.0 µM 93% | [11]; at 33.0 µM 95% | [11]; [18] 96% | [11]; at 50.0 µM 91.5% | [11]; at 100.0 µM 92% | [12]; at 33.0 µM 94% | [12]; at 100.0 µM 95% | [13]; [18] 94% | [13]; at 50.0 µM 92.6% | [14]; at 33.0 µM 96% | [14]; at 100.0 µM 95% | [15]; [18] 97% | [15]; at 50.0 µM 88.8% | [16]; at 33.0 µM 95% | [16]; [18] 96% | [16]; at 50.0 µM 90.8% | [16]; at 100.0 µM 94% | [1]; at 33.0 µM 96% | [1]; at 100.0 µM 95% | [2]; at 33.0 µM 95% | [2]; at 100.0 µM 95% | [3]; at 33.0 µM 95% | [3]; at 100.0 µM 96% | [4]; [18] 97% | [4]; at 50.0 µM 90% | [5]; at 33.0 µM 95% | [5]; at 100.0 µM 94%
